Drawing on PubChem BioAssay AID2094 (Broad Institute, 2009), this text covers activity change for 95 compounds.

Hit rate of the full screen: of about 300,000 compounds, about 1,200 (0.4%) were called active. Cut-off read from the data, not from the text of the source: active = activity change below about -75% (passing the limit was not always enough); inconclusive = no clear call, values can overlap the other calls. Many of the other results were omitted from the sample, so actives are more common in it than they were.

This assay in a line: Vibrio harveyi AI-2 quorum sensing modulators, primary screen, JMH597 strain, luminescence/OD600 ratio (AID 2094).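 Note: luminescence divided by OD600 gain over 9 h not by final OD600 alone.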 The conditions noted are these: Vibrio harveyi JMH597 AI-2 luminescence/OD600 ratio, 9 h; at 7.5 µM; active compounds read low; 0 = neutral-control median; strain lacks LuxN and CqsS sensors.
As to `CC12CCC(=O)N1C(C(=O)NCCN1C(=O)S/C(=C\c3ccccc3F)C1=O)CS2` (stereo not given), the activity change is 17% (inactive). Regarding `CC(=O)Nc1ccc(NC(=O)COc2ncnc3ccccc23)cc1`, the activity change was -8.91% (inactive). The value for `O=C(Nc1ccc(O)cc1)c1ccc(NC(=O)c2ccco2)cc1` was 7.66% (inactive). The value for `CN(C)S(=O)(=O)c1ccc(N/C=C(\[N+](=O)[O-])S(=O)(=O)c2ccccc2)cc1` was 28.7% (inactive).

As for `O=C(N/N=C/c1ccc([N+](=O)[O-])o1)c1cn(-c2ccccc2)nc1-c1ccc(F)cc1`, the activity change was 7.69% (inactive).

Take `Cn1nnnc1SCC(=O)Nc1nc2ccccc2s1`: the activity change was 32.4% (inactive). The value for `O=C(NC(=O)N1CCSCC1)c1c(Cl)cccc1Cl` was 19.3% (inactive). With `Cc1cc(C)c(C(N)=O)c(Cl)n1`, the activity change is -0.00035% (inactive). Next, `CCOc1ccc(/C=N/OCC(=O)NCc2cccs2)cc1`: 5.49% (inactive); `CC(Oc1ccc(-c2ccccc2)c(F)c1)c1ccn(S(=O)(=O)c2cccc3ccccc23)n1` (stereo not given): 27.1% (inactive).

With `Cc1cc(C)nc(N/N=C/c2ccc([N+](=O)[O-])o2)n1`, the activity change is -83.7% (active). The value for `Cn1nccc1C(=O)N1CCCC(C(=O)c2ccc(Oc3ccccc3)cc2)C1` (stereo not given) was -2.94% (inactive); that for `CCC(NC(=O)c1cc(COc2ccc(F)c(F)c2)on1)c1ccncc1` (stereo not given) was 14% (inactive). As for `CC(C)(C)c1ccc(Oc2ccc(N)cc2)cc1`, the activity change was -23.7% (inactive). For the compound `O=C(Cc1ccc(F)cc1)N/N=C/c1ccc2c(c1)OCO2`, the activity change was 14.4% (inactive). Next, `COc1ccc(Cc2nc3ccc(C(=O)N4CCC(N(C)C)C4)cc3o2)cc1` (stereo not given): -2.62% (inactive). With `Nc1c(-c2ccccc2)nnn1Cc1ccccc1`, the activity change is -76.6% (active). The value for `CCSc1nsc(NC(=O)Nc2ccccc2OC)n1` was 11.5% (inactive); that for `CCOc1ccc(/C=N\NC(=O)c2c(C)nc3cc(C)ccn23)cc1` was 2.9% (inactive). Next, `CCCCCCC(O)(CCN1CCCCC1)c1ccccc1` (stereo not given): 20% (inactive); `CN(C(=O)CN1C(=O)S/C(=C\c2ccccc2F)C1=O)C1CCS(=O)(=O)C1` (stereo not given): 34.2% (inactive); `O=C(/C=C/c1ccc(F)cc1)NC(=S)NNC(=O)c1cccnc1`: -112% (active). `O=C(Cc1ccc2c(c1)CCCC2)Nc1ccccc1Cl`: the activity change is -3.68% (inactive). The value for `COc1cccc(NC(=O)NCc2ccc(F)cc2)c1` was -88.7% (active). Take `N/C(=N\OC(=O)CCc1ccccc1)c1ccc(Cl)cc1`: the activity change was 7.92% (inactive).

`COc1ccc(C(=O)NNC(=S)NC(=O)c2ccccc2)cc1`: the activity change was -106% (active). For `Cc1ccc(-c2nc3c(cnn3-c3ccccc3)c(=O)o2)cc1`, the activity change is 9.58% (inactive).

For the compound `Oc1ccc(N=Nc2nccs2)c(O)c1`, the activity change is -86.3% (active). The value for `CCCCCCC12CCC(C(=O)O)(CC1)CC2` was 24.4% (inactive); that for `Oc1ccc2ccc3cccc[n+]3c2c1` was 42.1% (inactive); that for `O=C(CCNS(=O)(=O)c1ccc(Br)s1)NCc1ccccc1Cl` was 32.2% (inactive). For the compound `COc1ccc(Cc2nnc(N/N=C/c3ccccc3O)[nH]c2=O)cc1OC`, the activity change is -86.4% (active). Turning to `CC(=O)NC(CC(=O)Nc1cccc(S(=O)(=O)N2CCCC2)c1)c1ccccc1` (stereo not given), the activity change is 3.39% (inactive).

As to `COc1cc(C=O)c(Br)cc1OCC(=O)NCc1ccccc1`, the activity change is 15.5% (inactive). Next, `CC1COc2ccccc2N1C(=O)c1ccc(F)cc1` (stereo not given): 25.4% (inactive); `O=C(/C=C/Sc1ncn[nH]1)c1ccc(Cl)cc1`: -91.7% (active); `CCN(CC)c1ccc(NC(=O)c2ccc(=O)[nH]c2)cc1S(=O)(=O)Nc1ccc(OC)cc1`: 18.7% (inactive). The value for `O=C(O)CCc1cccnc1` was 7.07% (inactive); that for `Cc1ccc(-c2noc(CN3CCN(Cc4ccccc4)CC3)n2)cc1` was -10.7% (inactive); that for `COc1ccc(Oc2c(Cl)cnn(-c3ccccc3)c2=O)cc1` was 8.72% (inactive).

With `CCN(CC)C(=O)CN(c1cccc(OC)c1)S(=O)(=O)c1ccc(C)cc1`, the activity change was 9.13% (inactive). For `Cc1ccc(NC(=O)C2CC2c2ccccc2)cc1` (stereo not given), the activity change was -86.2% (active). The value for `COc1cc(C(=O)OCC(=O)NC(C)CCc2ccccc2)cc(OC)c1OC` (stereo not given) was 17.1% (inactive); that for `N/C(=N\OC(=O)Cc1ccccc1[N+](=O)[O-])c1ccc(Br)cc1` was -5% (inactive); that for `COc1ccccc1/C=C/C=N/n1c(-c2ccc(Cl)cc2Cl)n[nH]c1=S` was -0.967% (inactive). `Cn1ccc(=NC=C(C#N)C#N)c2ccccc21`: the activity change was 22.8% (inactive). On to `CC1CCN(C(=O)Cn2nnnc2CN2CCOCC2)CC1`, for which the activity change was 8% (inactive).

As to `C=CCNC(=S)N/N=C/c1ccc(OCc2ccccc2)cc1`, the activity change was 16.4% (inactive). Next, `COCC1CCN(C(=O)c2ccc3oc(Cc4ccccc4)nc3c2)C1` (stereo not given): 0.814% (inactive); `Oc1c(Br)cc(/C=N/NC(=S)NCC2CCCO2)cc1Br` (stereo not given): 46.7% (inactive); `CC(=O)c1ccc(S(=O)(=O)N(C)CCCC(=O)N(C)Cc2ccccc2F)cc1`: 21.5% (inactive). With `O=S(=O)(c1ccc(Cl)cc1)N1CCCN(c2ccc(C(F)(F)F)cn2)CC1`, the activity change is 6.59% (inactive). On to `CCOC(=O)c1cc(C(C)C)sc1NC(=O)COC(=O)c1nccnc1N`, for which the activity change is 29.5% (inactive). Regarding `O=C(COc1ccc([N+](=O)[O-])cc1)Nc1ccc(N2CCCC2)cc1`, the activity change was 44.5% (inactive). Next, `Cc1cccc(CCNS(=O)(=O)c2ccc3c(c2)NC(=O)CO3)c1`: -59.5% (inactive); `CCOc1ccc(/C=N/NC(N)=S)cc1`: -94.8% (active). Next, `COc1cc(C(=O)NCc2ccncc2)cc(Br)c1OCc1ccccc1`: 36.8% (inactive); `Cc1cc(C)nc(N/N=C/c2ccncc2)n1`: 10.7% (inactive); `C=CS(=O)c1sc(Cl)c(N2CCOCC2)c1[N+](=O)[O-]` (stereo not given): -83.3% (active). For the compound `COc1cccc(NC(=O)COc2cc(C)cc3oc(=O)cc(C)c23)c1`, the activity change is 15.1% (inactive). The value for `CC(C)(C)c1ccc(CN2C(=O)c3ccccc3S2(=O)=O)cc1` was 21.7% (inactive); that for `Cc1nnc(NC(=O)/C=C/c2ccco2)s1` was 12.9% (inactive). Next, `O=C(CCC(=O)c1cccs1)NC1CCCCCC1`: -7.35% (inactive). Next, `C/C(=N\NC(=O)c1ccc(C)cc1)C1C(=O)c2ccccc2C1=O`: 17% (inactive); `O=C(OCc1cn(-c2ccc(Cl)c(Cl)c2)nn1)c1ccccc1Cl`: -28.4% (inactive); `O=C(Cn1cnc2ccccc2c1=O)Nc1cccc(S(=O)(=O)N2CCCCC2)c1`: -81.4% (active). For the compound `O=C(c1cc(-c2ccc(O)cc2)on1)N1CCOCC1`, the activity change was 2.48% (inactive). The value for `CC1(C)C/C(=N/Nc2ccc([N+](=O)[O-])cc2[N+](=O)[O-])C(C)(C)O1` was 18.5% (inactive); that for `Cc1ccc(NC(=O)C2CCN(S(=O)(=O)c3ccc4c(c3)NC(=O)CO4)CC2)cc1C` was -2.55% (inactive); that for `COc1ccc(/C(N)=N/OC(=O)Cc2ccccc2)cc1` was -87.5% (active). `Cc1csc(OCC(=O)Nc2ccc(C)c(C)c2)n1`: the activity change was 15.5% (inactive). For the compound `O=C(Nc1ccccc1)c1ccco1`, the activity change was 10.6% (inactive). For `CCN(C(=O)COc1cccnc1[N+](=O)[O-])C1CCS(=O)(=O)C1` (stereo not given), the activity change is 32.7% (inactive). Next, `O=C(/C=C/c1ccco1)Nc1cccc(-c2nc3ccccc3[nH]2)c1`: 4.93% (inactive). The value for `S=C(NCc1ccc(Cl)cc1)NC12CC3CC(CC(C3)C1)C2` was -20.7% (inactive); that for `COC(=O)c1ccc(CSc2nncn2N)cc1` was 26.7% (inactive); that for `O=C(Nc1ccccc1Cl)/C(Cl)=C(\Cl)S(=O)c1ccccc1` (stereo not given) was -84.8% (active).

`C/C(CC1CC(C)(C)OC1=O)=N/Nc1nc(-c2ccccc2)cs1` (stereo not given): the activity change was 26.9% (inactive).

On to `O=c1c2sccc2nc(SCc2cc(=O)n3ccccc3n2)n1-c1ccc(Br)cc1`, for which the activity change is 19.6% (inactive). For the compound `O=C(/C=C/c1ccc(F)cc1)NCCNC(=O)/C=C/c1ccc(F)cc1`, the activity change was 20.3% (inactive).

Take `CO/N=C/CC(=O)c1ccc(OC)cc1`: the activity change was 8.95% (inactive). As for `CCN(CC)CCn1c2c(c(SCC(=O)Nc3ccc(C(C)C)cc3)nc1=O)CCC2`, the activity change is 5.82% (inactive). For `COc1ccc(-c2nn(-c3ccccc3)cc2/C=C\C(=O)Nc2ccc(C(=O)O)cc2)cc1`, the activity change was 21.3% (inactive).

Take `O=C(/C=C/c1ccc(Cl)c([N+](=O)[O-])c1)c1ccc(O)cc1`: the activity change is -37.5% (inactive). The value for `O=C(Nc1ccc(Oc2ccccc2)cc1)c1ccco1` was -96.6% (active). Consider `Cc1ccccc1C(=O)NC(=S)Nc1ccc(N2CCN(C(=O)c3ccccc3)CC2)cc1`, for which the activity change is 13.3% (inactive). Take `Cc1ccc(OCc2cc(C(=O)N(C)CCn3ccnc3C)no2)cc1C`: the activity change is 14.9% (inactive).

For `CC(C)(C)c1ccc(OC2=CS(=O)(=O)c3ccccc32)cc1`, the activity change is -84.2% (active).

Consider `CN(Cc1cccnc1)C(=O)c1cc(COc2ccc3ncccc3c2)on1`, for which the activity change was 38.5% (inactive). In the case of `O=C(Nc1ccccc1F)c1ccc2c(c1)OCO2`, the activity change was -3.7% (inactive). With `O=C(CC1SC(=Nc2ccccc2)N(Cc2ccccn2)C1=O)Nc1cccc(Cl)c1` (stereo not given), the activity change is 3.68% (inactive). Next, `COC(=O)c1ccc(CSc2nncn2C)cc1`: 9.24% (inactive); `O=C(/C=C/c1ccc2c(c1)OCO2)NCc1cn2cc(Cl)ccc2n1`: 2.46% (inactive); `O=C(c1ccc(-c2ccccc2)cc1)C1CCCN(C(=O)c2cncs2)C1` (stereo not given): -77.4% (active).

`Cc1ccc(C(=O)O)cc1N1C(=O)CCCC1=O`: the activity change was 28.2% (inactive).
